Measured values: PubChem BioAssay AID504834 (National Center for Advancing Translational Sciences (NCATS), 2011)
Among all 320,000 compounds or so, about 22,000 (6.9%) were called active. Not shown: some 27% with an inconclusive outcome. For the sample, actives were picked, then their nearest neighbours and some compounds at random. Values without a mark were called inactive. Calls come from the whole dose curve; as a rule, active = well fitted inhibition curve with a large enough effect; inconclusive = small, poorly fitted or top-dose-only effect, or another doubt; inactive = no such curve, though single readings can be large or run the other way.

Assay: Primary qHTS for delayed death inhibitors of the malarial parasite plastid, 96 hour incubation
Conditions: P. falciparum luciferase reporter growth; series mostly up to 28.7 µM; activity change, negative = inhibition: at the top concentration
In short: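 Infected RBCs, 2% Hct / 0.05% parasitemia final; luciferase-reporter P. falciparum; cpd 96 h, 37 C, 5% CO2; luciferase detection reagent; luminescence.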
% is set by controls: 0 for no effect and ±100 for the full control effect; potency is the fitted concentration of half-maximal effect.

Q: With `CC(=O)Nc1ccc(Nc2c3ccccc3nc3ccccc23)cc1` as the molecule, how does the “activity change, negative = inhibition” value read?
A: -19%

Q: For `O=C(c1ccncc1)N1CCN(S(=O)(=O)c2cccc([N+](=O)[O-])c2)CC1`, which “activity change, negative = inhibition” value is on record?
A: -3.4%

Q: Which “activity change, negative = inhibition” value does the source give for `CC(Sc1nn(-c2ccc(Cl)cc2)c(=S)s1)C(=O)NCC1CCCO1` (configuration not stated) here?
A: 4.28%

Q: With `Cc1ccc(S(=O)(=O)c2c(N)n(C)c3nc4ccccc4nc23)cc1` as the molecule, how does the Potency read?
A: 0.928 µM (active)

Q: Which “activity change, negative = inhibition” value does the source give for `CCCC(C)C(=O)NCc1ccncc1` (configuration not stated) here?
A: 0%

Q: For `CCCOc1cccc(C(=O)Nc2ccccc2C(=O)N2CCN(C)CC2)c1`, which “activity change, negative = inhibition” value is on record?
A: -9.04%

Q: Which “activity change, negative = inhibition” value does the source give for `COc1ccc([C@H]2CC(=O)C=C(/C=C/c3ccccc3)C2)cc1` here?
A: 39.1%

Q: With `O=C(Nc1cccc(-c2cscn2)c1)C1CCN(Cc2ccsc2)CC1` as the molecule, how does the “activity change, negative = inhibition” value read?
A: -16.1%

Q: For `Cn1c(=O)[nH]c(=O)c2c1nc(Br)n2CCCCSc1nc2ccccc2o1`, which “activity change, negative = inhibition” value is on record?
A: 30.3%

Q: For `Cc1cc(C(=O)Nc2nnc(C3CC3)s2)c(C)s1`, which “activity change, negative = inhibition” value is on record?
A: 249%

Q: With `Cc1ccc(C(=O)Nc2nc(N)n(-c3ccccc3)n2)cc1` as the molecule, how does the “activity change, negative = inhibition” value read?
A: 40.9%

Q: Which Potency does the source give for `CCCNC(=O)c1onc(CSc2ccc(F)cc2)c1C(=O)NC(C)C` here?
A: 11.7 µM (active)

Q: With `Cn1c(SCC(=O)N/N=C/c2ccc(O)c(O)c2)nc2ccccc21` as the molecule, how does the “activity change, negative = inhibition” value read?
A: 0.417%

Q: Which “activity change, negative = inhibition” value does the source give for `COc1ccc(CCNC(=O)CCc2ccccc2O)cc1OC` here?
A: 4.65%

Q: For `O=C(/C=C/c1ccccc1[N+](=O)[O-])OC1CCCCC1=O` (configuration not stated), which “activity change, negative = inhibition” value is on record?
A: 22.2%

Q: Which “activity change, negative = inhibition” value does the source give for `C=CCN1CCN(C(=O)CCCc2ccccc2)CC1` here?
A: 47%

Q: For `CCCCCCCNC(=O)C1(CC2CC(c3cccc(Br)c3)=NO2)CCN(C(=O)c2cc(OCC)c(OCC)c(OCC)c2)CC1` (configuration not stated), which Potency is on record?
A: 0.329 µM (active)

Q: With `CN(C)c1ccc(N/C=C/C(=O)C(F)(F)F)cc1` as the molecule, how does the Potency read?
A: 6.57 µM (active)

Q: With `COc1ccccc1CNC(=O)C1CCN(S(=O)(=O)c2ccc3c(c2)OCCO3)CC1` as the molecule, how does the “activity change, negative = inhibition” value read?
A: 53.5%

Q: Which “activity change, negative = inhibition” value does the source give for `O=C(Cc1nc2ccccc2[nH]c1=O)c1ccc(Cl)cc1` here?
A: 141%

Q: For `CCOc1ccccc1-c1nc(CN2CCC(C(=O)N3CCOCC3)CC2)c(C)o1`, which Potency is on record?
A: 11.7 µM (active)

Q: For `O=C(NC1CCCC1)c1cc(-c2ccccc2)on1`, which “activity change, negative = inhibition” value is on record?
A: -2.14%

Q: With `COc1ccc(N(C)C(=O)CCS(=O)(=O)c2cccc3nsnc23)cc1` as the molecule, how does the “activity change, negative = inhibition” value read?
A: 6.94%

Q: For `Cn1nc(C(F)(F)F)cc1C(=O)O`, which “activity change, negative = inhibition” value is on record?
A: 36.7%

Q: Which “activity change, negative = inhibition” value does the source give for `Cc1cc(Nc2ccc(C(=O)N3CCCCC3)cc2)c2cccc(C)c2n1` here?
A: 11.2%

Q: For `COc1ccccc1OCCNC(=O)CCNC(=O)c1ccccc1Cl`, which “activity change, negative = inhibition” value is on record?
A: -22.2%

Q: For `CCCn1nnc(NC(=O)COc2ccc(CC)cc2)n1`, which “activity change, negative = inhibition” value is on record?
A: 5.36%

Q: With `Nc1ccccc1C(=O)NC1CCCCNC1=O` (configuration not stated) as the molecule, how does the “activity change, negative = inhibition” value read?
A: 13.7%

Q: With `Cc1sc2ncnc(N3CCC(C(=O)Nc4nc5ccc(Cl)cc5s4)CC3)c2c1C` as the molecule, how does the “activity change, negative = inhibition” value read?
A: 36.2%

Q: Which “activity change, negative = inhibition” value does the source give for `Cc1cccc(CC(=O)Nc2c3c(nn2-c2cccc(Cl)c2)CS(=O)C3)c1` (configuration not stated) here?
A: 37.9%

Q: Which “activity change, negative = inhibition” value does the source give for `COc1ccc(CN2CCC(n3nccc3NC(=O)CCCc3ccccc3)CC2)cc1C` here?
A: -13.8%

Q: With `CCOCCCNC(=S)Nc1ccc2nc(N3CCN(CC)CC3)cc(C)c2c1` as the molecule, how does the “activity change, negative = inhibition” value read?
A: 6.14%

Q: For `CCOc1ccc(S(=O)(=O)Nc2ccc(C(=O)NCCCN3CCCC3=O)cc2)cc1`, which “activity change, negative = inhibition” value is on record?
A: -11.4%

Q: Which “activity change, negative = inhibition” value does the source give for `Cc1ccc(C2CC(c3cccc(NS(C)(=O)=O)c3)=NN2S(C)(=O)=O)cc1` (configuration not stated) here?
A: 39.8%

Q: Which Potency does the source give for `COc1cccc(S(=O)(=O)NCc2ccc(C(=O)NCc3ccccn3)cc2)c1` here?
A: 2.94 µM (active)

Q: With `COc1ccc(C)cc1NC(=O)CCCN1C(=O)NC(C)(C)C1=O` as the molecule, how does the “activity change, negative = inhibition” value read?
A: 32%

Q: Which “activity change, negative = inhibition” value does the source give for `CCCc1nnc(NC(=O)CCC(=O)NC2CC2)s1` here?
A: 6.55%

Q: Which “activity change, negative = inhibition” value does the source give for `COc1ccc(-c2nnc3n2CCCCC3)cc1` here?
A: 32.2%

Q: With `CCCN1CCn2c3c(c4cc(Br)ccc42)CCCC31` (configuration not stated) as the molecule, how does the Potency read?
A: 1.85 µM (active)

Q: For `COCC1CCN(C(=O)c2ccc3oc(Cc4ccccc4)nc3c2)C1` (configuration not stated), which “activity change, negative = inhibition” value is on record?
A: 24.6%

Q: For `COc1ccc(N2CCN(CCNC(=O)CCN3C(=O)COc4ccccc43)CC2)cc1`, which “activity change, negative = inhibition” value is on record?
A: 24.2%

Q: With `O=S(=O)(Nc1cccc(Oc2ccc(Cl)cc2)n1)c1ccc(F)cc1` as the molecule, how does the “activity change, negative = inhibition” value read?
A: 5.23%

Q: For `CS(=O)(=O)N1CCc2nc(-c3ccccc3)sc2C1`, which “activity change, negative = inhibition” value is on record?
A: 243%

Q: For `Cc1cc(=O)oc2cc(NC(=O)C(C)Oc3ccccc3)ccc12` (configuration not stated), which “activity change, negative = inhibition” value is on record?
A: 35.7%

Q: Which “activity change, negative = inhibition” value does the source give for `COC(=O)c1cccc(C(=O)N2CCCC(Nc3ccc4c(c3)OCCO4)C2)c1` (configuration not stated) here?
A: -13.8%

Q: With `O=C(NCc1cccnc1)c1cn(-c2ccccc2)nc1-c1cccs1` as the molecule, how does the “activity change, negative = inhibition” value read?
A: 11.5%

Q: Which “activity change, negative = inhibition” value does the source give for `Cc1ccc(NC(=O)CN(C)C(=O)c2ccc(Br)o2)cc1` here?
A: 3.52%

Q: For `O=C(NCCC1=CCCCC1)c1ccc(-n2cncn2)cc1`, which “activity change, negative = inhibition” value is on record?
A: 191%

Q: For `O=C(c1ccc2nc(N3CCOCC3)sc2c1)N1CCN(c2ccc(Cl)cc2)CC1`, which “activity change, negative = inhibition” value is on record?
A: 33.2%

Q: Which Potency does the source give for `O=C(CSc1c2c(nc3ccc(Cl)cc13)CCCC2)NCc1ccco1` here?
A: 9.28 µM (active)

Q: Which “activity change, negative = inhibition” value does the source give for `Cc1cccc(C(=O)NCC(=O)OCC(=O)N(C)CC(=O)Nc2ccccc2Cl)c1` here?
A: -24.1%

Q: Which “activity change, negative = inhibition” value does the source give for `O=C(O)C1CC(=O)N(Cc2cccnc2)C1` (configuration not stated) here?
A: -6.43%

Q: With `O=C(CC(c1ccccc1)c1ccccc1)NCC(O)c1ccc([N+](=O)[O-])cc1` (configuration not stated) as the molecule, how does the “activity change, negative = inhibition” value read?
A: -27.2%

Q: For `O=C(NCCc1ccccc1)c1ccc2c(c1)N(Cc1ccccc1)CCS2`, which “activity change, negative = inhibition” value is on record?
A: 22.6%

Q: For `O=C(NCCC1CCCCN1S(=O)(=O)c1ccc(F)cc1)C(=O)NC1CC1` (configuration not stated), which “activity change, negative = inhibition” value is on record?
A: -4.85%

Q: For `O=C(Nn1cnc2ccccc2c1=O)c1ccc(F)cc1Cl`, which Potency is on record?
A: 11.7 µM (active)

Q: With `CC1C(=O)Nc2ccccc2N1C(=O)c1ccc(F)cc1F` (configuration not stated) as the molecule, how does the “activity change, negative = inhibition” value read?
A: 4.46%

Q: With `COc1ccc(C(=O)NCC(=O)N/N=C/c2cccnc2)cc1` as the molecule, how does the “activity change, negative = inhibition” value read?
A: 13.3%

Q: With `Cc1ccc(C(=O)NCC(=O)O)cc1S(=O)(=O)N1CCCCC1` as the molecule, how does the “activity change, negative = inhibition” value read?
A: -3.2%

Q: Which “activity change, negative = inhibition” value does the source give for `Cn1c(NC(=O)c2ccccc2)nc2ccccc21` here?
A: -49.6%

Q: For `CCCCCN(C(=O)CCC(=O)OCC(=O)NC1CCC(C)CC1)c1c(N)n(CCCC)c(=O)[nH]c1=O` (configuration not stated), which Potency is on record?
A: 14.7 µM (active)

Q: For `O=C(Cc1ccc(S(=O)(=O)N2CCOCC2)s1)N1CCN(c2ccc(C(F)(F)F)cc2[N+](=O)[O-])CC1`, which Potency is on record?
A: 11.7 µM (active)

Q: With `O=C(NCc1ccc(F)cc1)C1CCC(CNc2c(N3CCOCC3)c(=O)c2=O)CC1` (configuration not stated) as the molecule, how does the “activity change, negative = inhibition” value read?
A: -22.9%

Q: With `Cc1ccc(C(=O)NCC(=O)NCc2cc(=O)n(C)c(=O)n2C)cc1` as the molecule, how does the “activity change, negative = inhibition” value read?
A: 13.5%

Q: For `COc1ccc(NCCc2ccccn2)cc1`, which “activity change, negative = inhibition” value is on record?
A: 30.7%

Q: With `COC(=O)c1sccc1NC(=S)Nc1ccc(C)cc1` as the molecule, how does the “activity change, negative = inhibition” value read?
A: 2.1%

Q: For `CC1CCCCN1CCCNc1ccc(C(CC(N)=O)NC(=O)c2ccccc2)cc1[N+](=O)[O-]` (configuration not stated), which “activity change, negative = inhibition” value is on record?
A: -34.8%
